The text below walks through data of ChEMBL document CHEMBL1157539, “Thousands of chemical starting points for antimalarial lead identification” (Nature, 2010).

Holding throughout (type): functional
Assay [1] deals with Plasmodium falciparum. The experiment in a line: GSK_TCMDC: Inhibition of Plasmodium falciparum 3D7 in whole red blood cells, using parasite LDH activity as an index of growth. Test compounds present at 2uM.
Assay [2] deals with Plasmodium falciparum. The experiment in a line: GSK_TCMDC: Inhibition of Plasmodium falciparum Dd2 in whole red blood cells, using parasite LDH activity as an index of growth. Test compounds present at 2uM.
For a further assay, the system named is HepG2. As to the kind of experiment: GSK_TCMDC: Percent inhibition of human HepG2 cell line. Test compounds present at 10uM.

`Cc1cccc2nc(-c3cccc(-c4cccc(NC(=O)Nc5ccccc5)c4)c3)[nH]c12`: the Inhibition (in general, the percentage by which the read-out fell short of the control) was found to be 100% with Plasmodium falciparum [1], 64% in the assay with Plasmodium falciparum [2] and 8% in the assay with HepG2.
Taken in the same sequence, the figures for `O=C(Nc1cccc(-c2nn3ncccc3c2-c2ccnc(Nc3cccc(C(F)(F)F)c3)n2)c1)c1c(F)cccc1F` were 97%, 68% and 49%.
In the same order, the values of `Cc1ccc(Nc2nc(C)cc(NCc3ccc(-n4ccnc4)cc3)n2)cc1` are 100%, 100% and 33%.
In the same order, the values of `Cc1ncccc1C(=O)Nc1cccc(-c2cccc(-c3nc4cccc(C)c4[nH]3)c2)c1` are 93%, 69% and 6%.
As for `CCCCNC(=O)[C@@H]1CCCN1C(=O)c1ccc(O)c(-c2ccc(Cl)c(Cl)c2)c1`, the Inhibition in the assay on Plasmodium falciparum [1] stood at 98%; in the assay on Plasmodium falciparum [2], 92%; in the assay on HepG2 it was 0%.
For the compound `CCOc1ccc(C=CC(=O)Nc2ccc3nc(N4CCOCC4)cc(C)c3c2)cc1OC`, the results for the Inhibition in the assay on Plasmodium falciparum [1], in the assay on Plasmodium falciparum [2] and in the assay with HepG2 were 92%, 23% and 14%, respectively.
Taken in the same sequence, the figures for `FC(F)(F)c1cccc(Nc2nc3nonc3nc2NC2C3CC4CC(C3)CC2C4)c1` (stereo not given) were 100%, 100% and 72%.
As for `O=C(Nc1ccc(N2CCN(Cc3ccccc3Cl)CC2)cc1)c1ccc([N+](=O)[O-])o1`, the Inhibition in the assay with Plasmodium falciparum [1] came to 91%; in the assay with Plasmodium falciparum [2] it was 67%; with HepG2, 100%.
Taken in the same sequence, the figures for `Cl.O=C(CCc1ccccc1)N[C@H](Cc1c[nH]c2ccccc12)C(=O)N1CCC(NCc2ccc3c(c2)Cc2ccccc2-3)CC1` were 92%, 8% and 53%.
Take `CCCNCc1ccc(-c2ccc(CN(C(=O)c3nn(-c4ccccc4)nc3C)C(C)CN(C)C)cc2)nc1.O=C(O)C(F)(F)F` (stereo not given): the figures for the Inhibition in the assay with Plasmodium falciparum [1], in the assay with Plasmodium falciparum [2] and with HepG2 were 95%, 95% and 27%, respectively.
As to `Cn1cccc1CCNCc1ccc(-c2cccc(-c3nc4cc(F)ccc4[nH]3)c2)cc1.O=C(O)C(F)(F)F`, the figures for the Inhibition with Plasmodium falciparum [1], in the assay on Plasmodium falciparum [2] and with HepG2 were 93%, 43% and 0%, respectively.
Consider `COc1ccc(NC(=O)c2cn(-c3ccc(C(C)(C)C)cc3)nc2C)cc1N1CCN(C)CC1`, for which the Inhibition worked out at 96% with Plasmodium falciparum [1], 71% in the assay with Plasmodium falciparum [2] and 33% in the assay on HepG2.
In the case of `Cc1ccccc1C1CCN(C2CCC(NC(=O)/C=C/c3ccc(OC(F)(F)F)cc3)CC2)CC1` (stereo not given), the values for the Inhibition in the assay with Plasmodium falciparum [1], with Plasmodium falciparum [2] and with HepG2 were 100%, 67% and 96%, respectively.
In the same order, the values of `O=C(Nc1ccc(OC2CCN(Cc3ccccc3)C2)c(Cl)c1)c1ccsc1.O=C(O)C(F)(F)F` (stereo not given) are 93%, 75% and 12%.
For `Cc1cc(=NN=Cc2ccccc2F)c2cc(F)ccc2[nH]1`, the values for the Inhibition with Plasmodium falciparum [1], with Plasmodium falciparum [2] and in the assay with HepG2 were 100%, 97% and 9%, respectively.
Take `N#Cc1cccc(NC(=O)Nc2ccc3c(c2)CN(Cc2c[nH]c4ncccc24)C3)c1`: the Inhibition with Plasmodium falciparum [1] is 99%; in the assay on Plasmodium falciparum [2], 12%; with HepG2, 0%.
`CC1CCCN(C(=O)C(C)Nc2cc(Cl)ccc2N2CCOCC2)C1` (stereo not given): the Inhibition in the assay with Plasmodium falciparum [1] came out at 100%; in the assay with Plasmodium falciparum [2], 96%; in the assay with HepG2, 0%.
In the same order, the values of `COC(=O)c1ccc(CCC(C)NCC(O)c2cccc(C(F)(F)F)c2)cc1.Cl` (stereo not given) are 99%, 99% and 16%.
As to `CCc1cn(C)c2c(N3CCCC3=O)cc(C(=O)N[C@@H](Cc3ccccc3)[C@H](O)CNC(C)(C)c3cccc(OC)c3)cc12`, the Inhibition in the assay with Plasmodium falciparum [1] stood at 95%; with Plasmodium falciparum [2] it was 99%; with HepG2 it was 9%.
Taken in the same sequence, the figures for `CN1CCCc2ccc(NC(=O)c3cnc(-c4ccccc4)cn3)cc21` were 87%, 82% and 24%.
Regarding `CCc1cn2c3c(cc(C(=O)N[C@@H](Cc4ccccc4)[C@H](O)CNC(C)C)cc13)N(C)S(=O)(=O)C2.O=CO`, the Inhibition in the assay on Plasmodium falciparum [1] worked out at 98%; in the assay on Plasmodium falciparum [2] it was 98%; with HepG2, 16%.
Consider `O=C(NCCCCN1CCC(c2ccc(Br)cc2)CC1)c1ccc(NC(=O)c2ccc(Cl)cc2)cc1`, for which the Inhibition was found to be 100% in the assay with Plasmodium falciparum [1], 86% in the assay with Plasmodium falciparum [2] and 17% in the assay on HepG2.
For `COc1ccc(-c2ccc(NC(=O)c3ccc(F)cc3)cc2)cc1CNC(C)C.O=C(O)C(F)(F)F`, the Inhibition in the assay on Plasmodium falciparum [1] was found to be 97%; with Plasmodium falciparum [2], 28%; in the assay on HepG2, 24%.
Taken in the same sequence, the figures for `Cc1cccc(Oc2cccc3[nH]nc(N)c23)c1` were 85%, 0% and 6%.
In the same order, the values of `Cl.NC1=NC2(CCCC2)N(c2ccc(Cl)cc2)C(N)=N1` are 97%, 0% and 0%.
Taken in the same sequence, the figures for `CCN(CC)CCNc1ccnc2[nH]c3ccc([N+](=O)[O-])cc3c12` were 100%, 76% and 6%.
Consider `Br.Cc1ccc2ccccc2c1CCCON1C(=N)N=C(N)NC1(C)C`, for which the Inhibition is given as 95% with Plasmodium falciparum [1], 97% in the assay with Plasmodium falciparum [2] and 65% in the assay on HepG2.
In the same order, the values of `Nc1ccc(-c2cnc3[nH]cc(-c4ccc(C(=O)O)cc4)c3c2)cn1.O=C(O)C(F)(F)F` are 97%, 99% and 48%.
In the case of `O=C(NCCCCCN1CCC(c2c[nH]c3ccccc23)CC1)c1ccc(-c2ccccc2)nc1`, the Inhibition is reported as 87% in the assay on Plasmodium falciparum [1], 13% in the assay on Plasmodium falciparum [2] and 43% with HepG2.
Consider `O=S(=O)(Nc1ccc(CCN2CCC(N3CCCCC3)CC2)cc1)c1cccc(C(F)(F)F)c1`, for which the values for the Inhibition in the assay on Plasmodium falciparum [1], in the assay with Plasmodium falciparum [2] and in the assay with HepG2 were 100%, 15% and 20%, respectively.
